Results: the supplement of paper PMC10369915

Target: SHP2 N-SH2 domain T42A
Assay: log2 enrichment relative to wild-type ITIM peptide; higher = stronger binding

Row | Binder | log2 enrichment
1 | VFHVDYGELDF [PD-1 ITIM pTyr223 peptide variant S220H] | 0.0672
2 | VFSHDYGELDF [PD-1 ITIM pTyr223 peptide variant V221H] | -1.23
3 | VFSVHYGELDF [PD-1 ITIM pTyr223 peptide variant D222H] | 1.68
4 | VFSVDYGHLDF [PD-1 ITIM pTyr223 peptide variant E225H] | -0.301
5 | VFSVDYGEHDF [PD-1 ITIM pTyr223 peptide variant L226H] | -1.46
6 | VFSVDYGELHF [PD-1 ITIM pTyr223 peptide variant D227H] | -0.826
7 | VFSVDYGELDH [PD-1 ITIM pTyr223 peptide variant F228H] | -1.32
8 | VRSVDYGELDF [PD-1 ITIM pTyr223 peptide variant F219R] | 1.24
9 | VFRVDYGELDF [PD-1 ITIM pTyr223 peptide variant S220R] | 1.22
10 | VFSRDYGELDF [PD-1 ITIM pTyr223 peptide variant V221R] | -1.04
11 | VFSVRYGELDF [PD-1 ITIM pTyr223 peptide variant D222R] | 2.89
12 | VFSVDYGRLDF [PD-1 ITIM pTyr223 peptide variant E225R] | -0.382
13 | VFSVDYGELRF [PD-1 ITIM pTyr223 peptide variant D227R] | -0.941
14 | VFSVDYGELDR [PD-1 ITIM pTyr223 peptide variant F228R] | -1.52
15 | KFSVDYGELDF [PD-1 ITIM pTyr223 peptide variant V218K] | 0.439
16 | VFSKDYGELDF [PD-1 ITIM pTyr223 peptide variant V221K] | -1
17 | VFSVDYKELDF [PD-1 ITIM pTyr223 peptide variant G224K] | 2.48
18 | VFSVDYGKLDF [PD-1 ITIM pTyr223 peptide variant E225K] | 0.303
19 | VFSVDYGEKDF [PD-1 ITIM pTyr223 peptide variant L226K] | -1.37
20 | YFSVDYGELDF [PD-1 ITIM pTyr223 peptide variant V218Y] | -0.0716

Row | Binder | log2 enrichment
21 | VYSVDYGELDF [PD-1 ITIM pTyr223 peptide variant F219Y] | 0.45
22 | VFSYDYGELDF [PD-1 ITIM pTyr223 peptide variant V221Y] | 0.57
23 | VFSVYYGELDF [PD-1 ITIM pTyr223 peptide variant D222Y] | 0.0176
24 | VFSVDYYELDF [PD-1 ITIM pTyr223 peptide variant G224Y] | -0.792
25 | VFSVDYGYLDF [PD-1 ITIM pTyr223 peptide variant E225Y] | -0.767
26 | VFSVDYGEYDF [PD-1 ITIM pTyr223 peptide variant L226Y] | -1.46
27 | VFSVDYGELDY [PD-1 ITIM pTyr223 peptide variant F228Y] | -1.37
28 | VWSVDYGELDF [PD-1 ITIM pTyr223 peptide variant F219W] | -0.244
29 | VFWVDYGELDF [PD-1 ITIM pTyr223 peptide variant S220W] | -0.544
30 | VFSVWYGELDF [PD-1 ITIM pTyr223 peptide variant D222W] | -0.569
31 | VFSVDYWELDF [PD-1 ITIM pTyr223 peptide variant G224W] | -0.623
32 | VFSVDYGELWF [PD-1 ITIM pTyr223 peptide variant D227W] | -0.71
33 | VFSVDYGELDW [PD-1 ITIM pTyr223 peptide variant F228W] | 0.678
34 | FFSVDYGELDF [PD-1 ITIM pTyr223 peptide variant V218F] | -0.37
35 | VFFVDYGELDF [PD-1 ITIM pTyr223 peptide variant S220F] | -0.202
36 | VFSFDYGELDF [PD-1 ITIM pTyr223 peptide variant V221F] | -1.03
37 | VFSVFYGELDF [PD-1 ITIM pTyr223 peptide variant D222F] | -0.334
38 | VFSVDYGFLDF [PD-1 ITIM pTyr223 peptide variant E225F] | -0.82
39 | VFSVDYGELFF [PD-1 ITIM pTyr223 peptide variant D227F] | -0.714
40 | VFSLDYGELDF [PD-1 ITIM pTyr223 peptide variant V221L] | -0.962

Row | Binder | log2 enrichment
41 | VFSVDYLELDF [PD-1 ITIM pTyr223 peptide variant G224L] | -0.0968
42 | VFSVDYGLLDF [PD-1 ITIM pTyr223 peptide variant E225L] | -0.496
43 | VFSVDYGELLF [PD-1 ITIM pTyr223 peptide variant D227L] | -0.728
44 | VFSVDYGELDL [PD-1 ITIM pTyr223 peptide variant F228L] | -1.19
45 | IFSVDYGELDF [PD-1 ITIM pTyr223 peptide variant V218I] | -0.151
46 | VFSIDYGELDF [PD-1 ITIM pTyr223 peptide variant V221I] | -0.464
47 | VFSVIYGELDF [PD-1 ITIM pTyr223 peptide variant D222I] | -0.259
48 | VFSVDYGILDF [PD-1 ITIM pTyr223 peptide variant E225I] | -0.312
49 | VFSVDYGEIDF [PD-1 ITIM pTyr223 peptide variant L226I] | -0.691
50 | VFSVDYGELDI [PD-1 ITIM pTyr223 peptide variant F228I] | -1.45
51 | VVSVDYGELDF [PD-1 ITIM pTyr223 peptide variant F219V] | -0.0583
52 | VFVVDYGELDF [PD-1 ITIM pTyr223 peptide variant S220V] | -0.0553
53 | VFSVVYGELDF [PD-1 ITIM pTyr223 peptide variant D222V] | 0.135
54 | VFSVDYGELVF [PD-1 ITIM pTyr223 peptide variant D227V] | -0.565
55 | VFSVDYGELDV [PD-1 ITIM pTyr223 peptide variant F228V] | -1.42
56 | MFSVDYGELDF [PD-1 ITIM pTyr223 peptide variant V218M] | 0.0157
57 | VFMVDYGELDF [PD-1 ITIM pTyr223 peptide variant S220M] | -0.0956
58 | VFSMDYGELDF [PD-1 ITIM pTyr223 peptide variant V221M] | -0.943
59 | VFSVMYGELDF [PD-1 ITIM pTyr223 peptide variant D222M] | 0.307
60 | VFSVDYMELDF [PD-1 ITIM pTyr223 peptide variant G224M] | -0.224
